# Test results taken from PubChem BioAssay (NCI).
# About 83,000 compounds went through this panel and 20% of them were active in at least one assay; those are over-represented in the sample as a whole.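 Assay: single dose, 48 h. Readout: percent growth (0 = no net growth; negative = cell death). Active: <10.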 A number with no mark means an inactive call. Calls of active or inactive are those of the source.
# What was measured:
# Assay in all cases: NCI-60 one-dose screen, 48 h (100 = growth as untreated, 0 = no growth, -100 = all killed)
# Details in all cases: 10 µM unless noted
# [1] = tested on: HCT-15 colon
# [2] = tested on: HT29 colon
# [3] = tested on: SNB-75 CNS
# [4] = tested on: SNB-19 CNS
# [5] = tested on: U251 CNS
# [6] = tested on: PC-3 prostate
# [7] = tested on: SK-MEL-5 melanoma
# [8] = tested on: UACC-62 melanoma
# [9] = tested on: LOX IMVI melanoma
# [10] = tested on: SK-MEL-28 melanoma
SMILES,growth [1],growth [2],growth [3],growth [4],growth [5],growth [6],growth [7],growth [8],growth [9],growth [10]
CCOc1ccccc1NC1=C(Cl)C(=O)c2nc(C)ccc2C1=O,-76.6% (active),20%,101%,46.5%,37.9%,4.34% (active),-97.8% (active),-29.1% (active),-82.2% (active),14.6%
O=C1Nc2ccccc2/C1=C/c1ccc(COCC2CO2)n1-c1ccc(O)cc1 (stereo not given),107%,110%,95.1%,97.7%,99.4%,101%,101%,96%,79.6%,106%
Nc1nc(-c2cccc([N+](=O)[O-])c2)c(N=Nc2ccc([N+](=O)[O-])cc2Cl)s1,3.38% (active),10.7%,-1.14% (active),17%,10.3%,5.14% (active),-76.6% (active),1.4% (active),14.1%,22.8%
c1n[nH]cc1-c1nc2ccc3[nH]ncc3c2c2c1CCCC2,12.7%,24%,7.62% (active),23.1%,30.1%,23.1%,16.1%,-0.281% (active),18.8%,18.3%
CC(=O)C1=C(C)NC(NN)=NC1c1cccc(Cl)c1 (stereo not given),102%,111%,95.9%,103%,95%,96.9%,106%,93.9%,111%,106%
COc1ccc(N2C(=O)c3cc(Cl)ccc3NC2SCc2ccccc2)cc1 (stereo not given),82%,84.1%,94.9%,95.7%,99.4%,84.8%,102%,70.3%,94.8%,99.2%
CC(C)(C)n1cc(-c2ccnc(NCCCNS(=O)(=O)c3cccc(F)c3)n2)c(-c2ccc(Cl)c(O)c2)n1,89.6%,94.8%,110%,103%,106%,67.5%,95.5%,89.5%,96.4%,95.4%
NC(N)=Nc1ccc(Oc2cccc(NC(N)=Nc3ccc(Br)cc3)c2)cn1,85.4%,59.7%,68.6%,18.8%,43.1%,38.2%,35.6%,63.2%,0.0918% (active),82.9%
CC1(C)CC[C@]2(C(=O)N3CCOCC3)CC[C@]3(C)C(=CC[C@@H]4[C@@]5(C)C/C(=C/c6ccccn6)C(=O)C(C)(C)[C@@H]5CC[C@]43C)[C@@H]2C1,52.1%,56.3%,34.1%,88%,80.7%,20.9%,69.3%,64.8%,55.9%,86.1%
Cn1cc(-c2nnc(N)nc2-c2c[nH]c3ccc(F)cc23)c2cc(F)ccc21,62%,73.8%,100%,75.8%,70.6%,72.2%,96.8%,73.8%,65.4%,94.4%
O=S(=O)(NCCNc1nccc(-n2cnc3ccccc32)n1)c1ccc(Br)cc1,95.7%,97.2%,74.1%,101%,98.6%,93.8%,89.1%,82.8%,99.1%,108%
CCOC(=O)c1c(Nc2ccccc2)nn2c(-c3ccccc3)ccnc12,63.3%,84.4%,67.1%,98.3%,90.8%,92.8%,78.5%,87.7%,83%,101%
O=C(c1ccc(Cl)cc1)C1[C@H](c2ccc(Cl)cc2)[C@@H](c2ccccc2)NC12C(=O)Nc1ccccc12 (stereo not given in full),35.1%,15.4%,51.1%,70.3%,45.8%,29.1%,75.1%,52.8%,42.4%,81.2%
Cc1cccc2c3c(sc12)C(c1ccc(Cl)cc1)c1c(nc(CC(=O)Nc2ccccc2)[nH]c1=O)O3 (stereo not given),47.5%,73.6%,30.8%,64.5%,54.2%,43.3%,91.7%,27%,56.1%,56.5%
CC(=O)O[C@@H]1C(=O)N(c2cnccn2)[C@H]1c1ccccc1[N+](=O)[O-],15.9%,2.42% (active),21.5%,41.8%,-3.35% (active),24.6%,-57.2% (active),30%,6.26% (active),57.1%
CC(=O)c1ccc(Nc2nc(SCC(C)C)nc(-c3ccc(F)cc3)c2C#N)cc1,104%,107%,125%,112%,104%,108%,101%,108%,112%,108%
O=C(c1ccc(O)c(C(=O)N2Cc3ccc(OCCC[P+](c4ccccc4)(c4ccccc4)c4ccccc4)cc3C2)c1)N1Cc2cccc(F)c2C1,97.6%,101%,95.4%,38.1%,56.8%,78.9%,29.3%,45.5%,67.1%,58%
CNC(=O)c1c(NC(=O)c2ccccc2C(F)(F)F)sc2c1CCC(=O)C2,9.11% (active),26.5%,93.1%,41.1%,24.8%,14.8%,-17.1% (active),16.6%,22%,45.4%
CS(=O)(=O)Nc1cc(-c2ccc3ncc(C#N)c(NCc4ccccc4)c3c2)cnc1Cl,8.19% (active),6.89% (active),-36.7% (active),7.25% (active),11.1%,-7.11% (active),-95.3% (active),-28% (active),-32.6% (active),-7.57% (active)
O=C1/C(=C/C=C/c2ccco2)SC(=S)N1C1CCCCC1,79.2%,85.3%,103%,93.9%,84%,92.9%,58.4%,56.7%,103%,72.5%
N#Cc1cn(Cc2ccc(Cl)cc2Cl)c(C(=O)c2ccc(Br)cc2)c1N,94.6%,102%,89.6%,69.5%,86.1%,86.9%,97.5%,82.8%,90.1%,99%
COc1cc(OC)c(/C=C/S(=O)(=O)Cc2ccc(OC)c(NCC(=O)NO)c2)c(OC)c1,12.9%,5.84% (active),27.6%,18.5%,13.4%,22.7%,-30.6% (active),12.4%,8.14% (active),56.8%
NC(N)=Nc1ccc(Oc2cccc(Oc3ccc(Cl)c(C(F)(F)F)c3)c2)cn1,-83.7% (active),-68.4% (active),73.3%,-84.5% (active),-82.2% (active),-93.8% (active),14.3%,-77.5% (active),-88.6% (active),-29.4% (active)
CCCCNNC(=O)c1ccc(-c2cccc(F)c2F)cc1,55.1%,10.6%,80.7%,54.6%,36%,45.9%,5.84% (active),8.48% (active),21.8%,25.7%
Cc1ccc(S(=O)(=O)NCCNc2nc(Nc3ccc(N4CCN(C)CC4)cc3)nc3ccsc23)cc1,29.2%,63.4%,67.8%,104%,90.8%,87.9%,95.9%,103%,97.8%,103%
O=c1[nH]c2ccccc2cc1CSc1ccccc1Nc1nccc(-c2ccc(Cl)cc2)n1,101%,109%,71.7%,98.8%,104%,87.9%,96.6%,77.1%,96.3%,107%
